# Data reported in ChEMBL document CHEMBL2218924, “A broad activity screen in support of a chemogenomic map for kinase signalling research and drug discovery” (Biochem J, 2013).
# What was measured:
# [1] = target: T1, Ephrin type-A receptor 3 (Homo sapiens) (UniProt P29320); settings: at 10 µM
# T1 sequence (whole entry): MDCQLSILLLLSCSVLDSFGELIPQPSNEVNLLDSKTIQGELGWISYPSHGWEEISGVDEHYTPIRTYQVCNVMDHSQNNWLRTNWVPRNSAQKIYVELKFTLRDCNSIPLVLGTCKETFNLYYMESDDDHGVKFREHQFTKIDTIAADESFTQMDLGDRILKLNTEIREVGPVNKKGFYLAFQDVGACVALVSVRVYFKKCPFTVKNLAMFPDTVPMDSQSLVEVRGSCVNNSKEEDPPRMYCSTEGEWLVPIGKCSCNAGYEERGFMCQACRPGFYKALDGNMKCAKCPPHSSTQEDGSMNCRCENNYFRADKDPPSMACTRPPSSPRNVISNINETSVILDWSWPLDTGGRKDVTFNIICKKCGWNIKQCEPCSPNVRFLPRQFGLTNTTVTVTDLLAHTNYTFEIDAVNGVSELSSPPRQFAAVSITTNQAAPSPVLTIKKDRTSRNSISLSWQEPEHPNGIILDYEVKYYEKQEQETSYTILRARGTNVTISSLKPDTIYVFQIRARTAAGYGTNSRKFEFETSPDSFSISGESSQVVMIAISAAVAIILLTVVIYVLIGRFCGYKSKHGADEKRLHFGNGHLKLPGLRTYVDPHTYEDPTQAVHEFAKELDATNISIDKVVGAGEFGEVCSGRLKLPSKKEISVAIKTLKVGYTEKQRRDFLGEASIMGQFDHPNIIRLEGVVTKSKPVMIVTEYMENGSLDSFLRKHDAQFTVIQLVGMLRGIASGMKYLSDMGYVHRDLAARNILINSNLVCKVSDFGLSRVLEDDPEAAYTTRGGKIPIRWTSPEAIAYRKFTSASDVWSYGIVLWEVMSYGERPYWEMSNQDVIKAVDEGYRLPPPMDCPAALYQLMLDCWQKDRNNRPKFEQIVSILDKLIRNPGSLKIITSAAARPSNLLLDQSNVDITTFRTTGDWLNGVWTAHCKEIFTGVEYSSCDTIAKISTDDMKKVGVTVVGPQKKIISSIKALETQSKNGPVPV
# [2] = target: Ephrin type-A receptor 4 (Homo sapiens) (UniProt P54764); settings: at 1 µM
# Ephrin type-A receptor 4 (Homo sapiens), sequence (P54764 whole entry): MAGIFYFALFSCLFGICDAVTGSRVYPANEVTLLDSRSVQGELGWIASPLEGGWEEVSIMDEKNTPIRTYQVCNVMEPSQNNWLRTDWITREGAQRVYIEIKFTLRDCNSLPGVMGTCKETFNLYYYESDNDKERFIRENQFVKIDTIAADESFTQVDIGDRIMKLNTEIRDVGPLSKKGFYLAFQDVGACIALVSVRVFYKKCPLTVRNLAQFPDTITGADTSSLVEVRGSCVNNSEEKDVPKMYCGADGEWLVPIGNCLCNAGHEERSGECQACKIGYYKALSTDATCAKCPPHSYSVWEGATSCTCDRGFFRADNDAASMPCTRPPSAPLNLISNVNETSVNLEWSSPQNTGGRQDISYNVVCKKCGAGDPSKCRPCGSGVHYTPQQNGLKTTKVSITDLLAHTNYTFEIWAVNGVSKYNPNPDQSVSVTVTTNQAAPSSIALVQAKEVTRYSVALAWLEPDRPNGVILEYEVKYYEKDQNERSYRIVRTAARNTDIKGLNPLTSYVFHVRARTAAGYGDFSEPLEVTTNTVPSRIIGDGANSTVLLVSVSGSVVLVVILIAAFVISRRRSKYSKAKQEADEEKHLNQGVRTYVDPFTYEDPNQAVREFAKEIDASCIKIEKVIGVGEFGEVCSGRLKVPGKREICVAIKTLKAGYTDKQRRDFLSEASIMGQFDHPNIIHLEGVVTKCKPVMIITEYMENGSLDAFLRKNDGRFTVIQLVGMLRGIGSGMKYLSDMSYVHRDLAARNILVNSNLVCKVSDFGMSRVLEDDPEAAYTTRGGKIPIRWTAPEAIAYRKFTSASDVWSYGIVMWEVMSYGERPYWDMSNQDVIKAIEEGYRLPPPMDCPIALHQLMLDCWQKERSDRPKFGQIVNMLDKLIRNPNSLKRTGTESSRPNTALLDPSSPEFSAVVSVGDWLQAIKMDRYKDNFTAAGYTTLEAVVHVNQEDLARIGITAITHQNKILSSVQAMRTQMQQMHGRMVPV
# [3] = target: Ephrin type-A receptor 4 (Homo sapiens) (UniProt P54764); settings: at 10 µM
# [4] = target: Ephrin type-A receptor 5 (Homo sapiens) (UniProt P54756); settings: at 1 µM
# Ephrin type-A receptor 5 (Homo sapiens), sequence (P54756 whole entry): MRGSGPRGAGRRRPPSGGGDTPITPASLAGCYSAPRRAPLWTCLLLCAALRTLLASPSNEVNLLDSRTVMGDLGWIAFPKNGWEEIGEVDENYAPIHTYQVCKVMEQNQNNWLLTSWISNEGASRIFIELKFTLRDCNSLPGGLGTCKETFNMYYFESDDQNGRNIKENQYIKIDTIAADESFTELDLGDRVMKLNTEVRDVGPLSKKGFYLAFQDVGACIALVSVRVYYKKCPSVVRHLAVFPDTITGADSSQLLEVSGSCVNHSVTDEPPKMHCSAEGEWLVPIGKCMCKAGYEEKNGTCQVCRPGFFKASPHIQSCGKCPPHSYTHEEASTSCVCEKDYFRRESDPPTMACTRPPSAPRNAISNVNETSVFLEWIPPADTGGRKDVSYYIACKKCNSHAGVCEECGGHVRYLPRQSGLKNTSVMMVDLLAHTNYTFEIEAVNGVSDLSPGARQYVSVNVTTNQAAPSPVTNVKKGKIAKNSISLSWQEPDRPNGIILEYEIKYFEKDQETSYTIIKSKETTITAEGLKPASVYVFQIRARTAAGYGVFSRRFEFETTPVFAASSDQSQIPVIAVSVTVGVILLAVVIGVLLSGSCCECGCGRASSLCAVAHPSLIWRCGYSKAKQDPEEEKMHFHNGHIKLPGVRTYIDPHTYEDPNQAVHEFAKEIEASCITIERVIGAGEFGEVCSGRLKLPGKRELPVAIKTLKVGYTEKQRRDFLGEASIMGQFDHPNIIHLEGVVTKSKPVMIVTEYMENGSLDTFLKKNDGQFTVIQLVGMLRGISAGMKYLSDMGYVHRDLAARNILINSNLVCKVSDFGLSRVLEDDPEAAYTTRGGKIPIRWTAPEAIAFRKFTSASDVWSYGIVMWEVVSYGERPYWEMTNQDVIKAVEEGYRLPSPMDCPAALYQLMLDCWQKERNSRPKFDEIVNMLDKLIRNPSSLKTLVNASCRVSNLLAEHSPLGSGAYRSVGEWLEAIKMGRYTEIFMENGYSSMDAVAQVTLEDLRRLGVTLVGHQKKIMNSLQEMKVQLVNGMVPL
# [5] = target: Ephrin type-A receptor 5 (Homo sapiens) (UniProt P54756); settings: at 10 µM
# [6] = target: Ephrin type-A receptor 7 (Homo sapiens) (UniProt Q15375); settings: at 1 µM
# Ephrin type-A receptor 7 (Homo sapiens), sequence (Q15375 28-998 limits assumed): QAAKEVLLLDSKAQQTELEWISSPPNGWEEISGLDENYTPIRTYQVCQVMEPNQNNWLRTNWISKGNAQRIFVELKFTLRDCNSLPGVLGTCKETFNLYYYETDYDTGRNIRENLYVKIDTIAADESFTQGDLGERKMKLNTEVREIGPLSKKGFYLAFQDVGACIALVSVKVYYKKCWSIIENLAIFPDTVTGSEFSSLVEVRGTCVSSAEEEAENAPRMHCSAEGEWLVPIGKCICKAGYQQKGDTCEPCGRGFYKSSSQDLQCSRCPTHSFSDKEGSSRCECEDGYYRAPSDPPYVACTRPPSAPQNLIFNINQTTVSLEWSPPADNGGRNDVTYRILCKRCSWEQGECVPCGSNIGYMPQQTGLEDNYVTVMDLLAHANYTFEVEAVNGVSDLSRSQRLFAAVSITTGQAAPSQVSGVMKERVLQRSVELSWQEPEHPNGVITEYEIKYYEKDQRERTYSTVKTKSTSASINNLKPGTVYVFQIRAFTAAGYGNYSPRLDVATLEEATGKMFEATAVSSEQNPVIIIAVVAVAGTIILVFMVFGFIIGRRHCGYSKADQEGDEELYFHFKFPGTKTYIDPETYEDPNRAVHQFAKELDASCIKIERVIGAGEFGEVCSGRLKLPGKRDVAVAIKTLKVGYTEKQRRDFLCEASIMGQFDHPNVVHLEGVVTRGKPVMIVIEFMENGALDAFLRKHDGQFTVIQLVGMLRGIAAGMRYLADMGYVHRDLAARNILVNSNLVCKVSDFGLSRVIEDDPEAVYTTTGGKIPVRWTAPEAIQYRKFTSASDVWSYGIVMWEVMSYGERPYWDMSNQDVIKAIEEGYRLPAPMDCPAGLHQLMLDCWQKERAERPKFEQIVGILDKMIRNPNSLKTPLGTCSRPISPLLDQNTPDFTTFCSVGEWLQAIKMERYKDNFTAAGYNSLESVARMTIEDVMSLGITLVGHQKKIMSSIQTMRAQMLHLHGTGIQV
# [7] = target: Ephrin type-A receptor 7 (Homo sapiens) (UniProt Q15375); settings: at 10 µM
# [8] = target: T2, Ephrin type-A receptor 8 (Homo sapiens) (UniProt P29322); settings: at 1 µM
# T2 sequence (whole entry): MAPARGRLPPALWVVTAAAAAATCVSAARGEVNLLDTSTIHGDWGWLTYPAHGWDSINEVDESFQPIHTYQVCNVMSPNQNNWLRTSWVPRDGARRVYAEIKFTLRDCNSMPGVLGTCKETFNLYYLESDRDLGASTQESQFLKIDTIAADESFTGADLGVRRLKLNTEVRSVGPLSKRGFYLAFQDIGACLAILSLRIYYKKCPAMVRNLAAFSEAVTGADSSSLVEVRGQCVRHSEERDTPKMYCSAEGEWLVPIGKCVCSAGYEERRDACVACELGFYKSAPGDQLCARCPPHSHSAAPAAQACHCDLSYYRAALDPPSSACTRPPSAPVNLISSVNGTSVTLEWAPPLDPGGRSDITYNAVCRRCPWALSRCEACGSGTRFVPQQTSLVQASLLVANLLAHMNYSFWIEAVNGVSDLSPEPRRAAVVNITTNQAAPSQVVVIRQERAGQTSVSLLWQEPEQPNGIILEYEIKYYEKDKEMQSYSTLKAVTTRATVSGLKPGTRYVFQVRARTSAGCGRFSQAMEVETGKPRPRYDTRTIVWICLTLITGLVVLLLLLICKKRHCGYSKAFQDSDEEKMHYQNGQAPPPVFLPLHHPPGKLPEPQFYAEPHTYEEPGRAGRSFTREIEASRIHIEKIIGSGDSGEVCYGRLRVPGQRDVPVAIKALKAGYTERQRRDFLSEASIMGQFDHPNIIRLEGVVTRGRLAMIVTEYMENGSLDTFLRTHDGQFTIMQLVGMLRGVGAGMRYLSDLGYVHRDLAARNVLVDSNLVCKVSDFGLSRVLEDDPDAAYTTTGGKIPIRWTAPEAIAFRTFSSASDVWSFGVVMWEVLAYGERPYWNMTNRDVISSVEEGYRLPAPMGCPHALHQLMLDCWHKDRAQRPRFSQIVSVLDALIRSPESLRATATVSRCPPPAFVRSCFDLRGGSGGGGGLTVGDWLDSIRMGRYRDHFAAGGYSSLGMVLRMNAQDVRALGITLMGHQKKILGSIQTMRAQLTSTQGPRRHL
# [9] = target: T2, Ephrin type-A receptor 8 (Homo sapiens); settings: at 10 µM
# [10] = target: T3, Ephrin type-B receptor 1 (Homo sapiens) (UniProt P54762); settings: at 1 µM
# T3 sequence (whole entry): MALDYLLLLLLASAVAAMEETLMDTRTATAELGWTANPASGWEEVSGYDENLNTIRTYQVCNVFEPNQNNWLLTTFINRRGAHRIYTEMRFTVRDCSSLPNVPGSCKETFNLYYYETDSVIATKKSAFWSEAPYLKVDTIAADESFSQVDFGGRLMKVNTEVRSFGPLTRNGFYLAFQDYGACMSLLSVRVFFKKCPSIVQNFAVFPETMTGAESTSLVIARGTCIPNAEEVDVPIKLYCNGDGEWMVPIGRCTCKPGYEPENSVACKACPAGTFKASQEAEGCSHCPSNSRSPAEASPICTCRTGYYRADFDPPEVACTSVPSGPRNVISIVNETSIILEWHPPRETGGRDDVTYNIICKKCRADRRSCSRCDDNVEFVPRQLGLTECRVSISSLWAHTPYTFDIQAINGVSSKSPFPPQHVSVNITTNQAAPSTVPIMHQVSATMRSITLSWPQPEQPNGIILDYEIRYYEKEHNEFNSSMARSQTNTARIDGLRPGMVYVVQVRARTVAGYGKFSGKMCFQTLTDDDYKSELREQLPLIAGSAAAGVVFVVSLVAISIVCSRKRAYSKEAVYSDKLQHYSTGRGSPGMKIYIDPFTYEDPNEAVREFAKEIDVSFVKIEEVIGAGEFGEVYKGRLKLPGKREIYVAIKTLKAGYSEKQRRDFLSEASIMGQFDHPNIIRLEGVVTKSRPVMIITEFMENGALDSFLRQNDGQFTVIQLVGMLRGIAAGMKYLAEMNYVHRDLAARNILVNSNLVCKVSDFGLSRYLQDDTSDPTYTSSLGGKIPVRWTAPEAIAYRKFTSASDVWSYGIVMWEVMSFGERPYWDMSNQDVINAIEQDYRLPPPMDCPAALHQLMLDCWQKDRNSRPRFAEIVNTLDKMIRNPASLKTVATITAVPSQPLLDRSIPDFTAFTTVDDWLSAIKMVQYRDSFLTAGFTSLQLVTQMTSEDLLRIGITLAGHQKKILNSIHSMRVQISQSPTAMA
structure (smiles),measurement,setting,value
O=C(Nc1cccc(Nc2nccc(Nc3cccc(C(F)(F)F)c3)n2)c1)C1CC1,residual activity,[1],47%
same,residual activity,[2],102%
same,residual activity,[3],92%
same,residual activity,[4],99%
same,residual activity,[5],80%
same,residual activity,[6],81%
same,residual activity,[7],43%
same,residual activity,[8],97%
same,residual activity,[9],67%
same,residual activity,[10],62%
